Source: PubChem
Only some compounds are listed: those with a hit (about 9.6% of all), similar ones and a draw of the others.
PLAP activator – activators of human placental alkaline phosphatase | activation fold at 20 µM | 1.2% of 96,000 active | P05187 | purified PLAP enzyme, luminescent substrate read-out; stronger effect = higher value; in the data active means activation fold above about 2
DAT uptake mod – changed human dopamine transporter uptake under cocaine IC80. LLC-PK1 hDAT cells, [14C]-dopamine uptake with cocaine IC80; actives deviate in either direction. B-score at 10 µM. 1.3% of 110,000 active;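 active means Z score or B-score, a plate-position-corrected score, falls beyond the plate's 99.7% confidence bounds, in either direction; inactive means both scores lie inside the 99.7% bounds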;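 further: scored against the spread of the other compound wells on the same plate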
Target sequence (Q01959 whole entry, looked up): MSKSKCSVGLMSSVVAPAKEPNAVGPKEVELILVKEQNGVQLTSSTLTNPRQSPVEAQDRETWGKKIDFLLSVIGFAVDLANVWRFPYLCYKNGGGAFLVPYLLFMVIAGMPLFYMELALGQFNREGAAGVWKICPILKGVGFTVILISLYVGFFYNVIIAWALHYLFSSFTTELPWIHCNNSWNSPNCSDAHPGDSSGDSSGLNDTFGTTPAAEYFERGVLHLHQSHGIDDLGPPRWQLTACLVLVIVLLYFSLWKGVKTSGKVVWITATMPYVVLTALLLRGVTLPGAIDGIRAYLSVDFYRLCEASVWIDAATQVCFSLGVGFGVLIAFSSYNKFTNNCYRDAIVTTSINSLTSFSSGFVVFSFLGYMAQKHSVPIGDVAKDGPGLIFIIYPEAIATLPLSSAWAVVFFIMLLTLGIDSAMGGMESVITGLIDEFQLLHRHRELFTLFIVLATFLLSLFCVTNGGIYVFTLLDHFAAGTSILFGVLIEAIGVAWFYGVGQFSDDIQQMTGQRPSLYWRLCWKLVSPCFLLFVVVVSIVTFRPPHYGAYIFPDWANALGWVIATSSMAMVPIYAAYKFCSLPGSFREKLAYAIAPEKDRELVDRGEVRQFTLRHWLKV
Cav3 T inh – blocks human Cav3.2 T-type calcium channel | 4% of 100,000 active | O95180 | Cav3.2-expressing cells, Fluo-4 calcium fluorescence FDSS; stronger effect = lower value | B-score at 10 µM | AID 449739;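 active means single-dose well whose peak fluorescence ratio is a statistical outlier from its plate by either plate-standardised score or position-corrected B-score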
PostGolgi ctrl – growth of the yeast control strain, post-Golgi counter-screen; efflux-deficient yeast background strain, growth absorbance A615, 16 h; inhibition, % at 10 µM; 5% of 98,000 active
PostGolgi yeast – growth inhibition of a yeast mutant, post-Golgi transport screen; inhibition, % at 10 µM; AID 739; post-Golgi transport phenotypic cell assay; 0.9% of 98,000 active;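 further: yeast cells grown in 1536-well plates; yeast grown about 18 h at 30C before absorbance read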
Starred values were filed as active, the others as inactive; / = not tested or not shown. Unless noted, no stated cut-off is given here; in the data, active means inhibition above about 30%; inactive means the rest.

SMILES	PLAP activator	DAT uptake mod	Cav3 T inh	PostGolgi ctrl	PostGolgi yeast
CC1=C(C(=O)Nc2ccccc2)C(c2ccco2)NC(=S)N1 (stereo not given)	1	1.1	-0.03	4	-4
CCSC1=C(C#N)C(c2ccccc2Cl)C(C(=O)c2cccs2)C(O)(C(F)(F)F)N1 (stereo not given)	1.1	0.97	-9.2*	9	9
CCOC(=O)c1oc2ccc3c(c2c1C)C(=O)CC1(CCN(C(=O)OCC)CC1)O3	1.4	0.37	0.54	35*	-7
Cc1nc2c(C(=O)N3CCN(C)CC3)cnn2c(C)c1Cc1ccc(Cl)cc1	2.1*	0.61	0.31	5	0
COc1ccc(OC)c(C(c2nnnn2CCC(C)C)N2CCN(C(=O)c3ccco3)CC2)c1 (stereo not given)	1.7	0.44	-0.85	12	26
O=C(c1cccc(N2C(=O)C3CC=CCC3C2=O)c1)N1CCN(c2ccccc2)CC1 (stereo not given)	/	/	/	5	6
Cc1ccc2nc(CSc3nc(C)ccc3C#N)[nH]c2c1	2.2*	0.55	-1.4	5	5
COC(=O)c1c(NC(=O)CSc2nnc(-c3ccco3)n2Cc2ccccc2)sc(C)c1C	1.4	-0.15	-4.5*	9	-10
COC(=O)c1ccc(Cl)c(NC(=O)CSc2ncn[nH]2)c1	1.8	0.48	-1.2	31*	-3
COc1ccc(/C=N/NC(=O)c2cccc([N+](=O)[O-])c2)cc1OC(=O)c1ccc(C)cc1	1	1.3	-5.4*	20	-1
CCn1c(-c2ccccc2O)n[nH]c1=S	1.7	0.021	0.35	9	-10
COC(=O)COc1ccc(S(=O)(=O)N2CCN(c3ccc(F)cc3)CC2)cc1	1	-0.25	/	0	-4
CC1=NOC(=O)/C1=C\c1ccc(-c2ccc(Cl)cc2Cl)o1	0.9	-0.42	-0.29	35*	60*
COc1ccc(-c2cc(-c3ccccc3O)[nH]n2)cc1OC	2.8*	-0.12	-1.7	11	2
CCCn1c(N)c(C(=O)CSc2nnc(Cc3ccccc3)o2)c(=O)n(C)c1=O	/	/	-7.8*	8	3
COCCN(C(=O)CCC(=O)Nc1cccnc1)C(C(=O)NC1CCCCC1)c1ccccc1 (stereo not given)	1.3	-0.061	-0.75	8	1
CCCS(=O)(=O)N1CCCC(C(=O)NCCN(CC)CC)C1 (stereo not given)	1.1	-1.3	0.88	33*	5
O=c1[nH]c2ccccc2n1CCC1CCCCC1	1.3	0.82	-2.2	49*	1
COc1ccc(N2CCN(C(CNS(=O)(=O)c3cccs3)c3cccnc3)CC2)cc1 (stereo not given)	1.6	1	0.89	-2	-2
O=C1C2CC=CCC2C(=O)N1c1ncn[nH]1 (stereo not given)	2.6*	0.25	0.52	6	-3
COc1ccc2c(c1)c1c(n2C(C)=O)C(OC(C)=O)=NCC1	0.9	1.2	-0.0075	3	-3
CC1C/C(=N\NC(=S)NCc2ccccc2)CC(C)(C)C1 (stereo not given)	1	-0.86	-4.4*	8	2
CCOC(=O)Cc1csc(NC(=O)CN2C(=O)c3ccccc3S2(=O)=O)n1	2.3*	-0.73	0.031	-1	0
O=C1NCCN1Cc1ccc(F)cc1	1	-1.3	0.56	-2	-3
CCCS(=O)(=O)c1c(S(=O)(=O)CCC)c2cnccn2c1C(=O)c1ccc(Cl)cc1	1.6	0.15	-0.45	7	8
SMILES	PLAP activator	DAT uptake mod	Cav3 T inh	PostGolgi ctrl	PostGolgi yeast
CN(Cc1ccccc1)S(=O)(=O)c1ccc(Cl)nc1	0.8	-0.96	0.21	5	5
Cc1nc2nc(C)c(CCC(=O)N3CCOCC3)c(C)n2n1	1	-0.46	-0.77	-3	-1
CCOC(=O)N1CCC(NS(=O)(=O)c2cc(Br)cc3c2N(C(=O)CC)CC3)CC1	1.2	/	/	4	20
COc1ccc(C(=O)OC(C(=O)c2ccccc2)c2ccccc2)cc1 (stereo not given)	0.9	-0.84	-3.6	66*	-1
CC(C)CC(c1nnnn1CC1CCCO1)N1CCN(c2nc3ccccc3s2)CC1 (stereo not given)	1.2	0.52	/	13	-8
Cc1ccc2cc(C(c3nnnn3C3CCCC3)N3CCN(c4ccccc4)CC3)c(=O)[nH]c2c1 (stereo not given)	1.5	-0.026	-6.1*	14	5
CC1CC(N(C(=O)c2ccco2)c2ccccc2)c2ccccc2N1 (stereo not given)	1.1	-0.85	-4.3*	29	-3
Cn1c(=O)c2c(n(Cc3ccccc3)c1=O)NC(=O)C2CC(=O)NCc1cccc(Cl)c1 (stereo not given)	1.1	-0.053	-0.12	-4	4
Cc1ccc(-c2nnc(N3CCN(C(=O)CN4C(=O)c5ccccc5C4=O)CC3)c3ccccc23)cc1	/	0.31	0.041	/	/
Cc1ccccc1Cn1nc(C)c(NC(=O)c2noc3c2CCc2ccccc2-3)c1C	1.4	1.1	-6.9*	38*	25
CCc1ccc2[nH]c(=O)c(CN(CCN(C)C)C(=O)Nc3ccccc3OC)cc2c1	1.5	0.63	1.6	-1	4
CC1CCC2C(C1)c1sc(=O)[nH]c1SC2(C)C (stereo not given)	1.2	-0.11	-2	66*	5
Cc1ccc(C2C(C(=O)c3ccco3)=C(O)C(=O)N2c2nnc(C)s2)cc1 (stereo not given)	1.1	-0.35	-0.22	4	-5
O=C(NC1CCCCC1)C(c1ccco1)N(Cc1cccnc1)C(=O)C1COc2ccccc2O1 (stereo not given)	1.4	1	-0.59	30*	7
O=S(=O)(NCC(c1cccnc1)N1CCN(c2ccccc2)CC1)c1cccs1 (stereo not given)	1.6	-0.17	-0.0064	55*	88*
COc1ccc(-n2ncc(S(=O)(=O)c3ccccc3)c2-c2ccc(Cl)cc2)cc1	1.4	2.1	-6.7*	19	15
CCN1CCN(C(=O)c2cnn3c(C(F)F)cc(-c4ccc(C)cc4)nc23)CC1	1.6	-0.014	-0.00033	8	3
CCOc1ccc(OCCN2C(=O)NC(Cc3c[nH]c4ccccc34)C2=O)cc1 (stereo not given)	1.9	1.6	/	19	-4
CCCS(=O)(=O)c1c(S(=O)(=O)CCC)c2c(C)cccn2c1C(=O)OC	1.1	1.4*	0.53	4	-2
O=C(C1CCCN(S(=O)(=O)c2cnc[nH]2)C1)N1CC(=O)N(CCc2ccccc2)C(=O)C1 (stereo not given)	1	0.048	-0.68	9	7
CN(C)S(=O)(=O)Oc1cccc(C(=O)Nc2cccc(Cl)c2)c1	0.6	2	-3.1	5	13
CCCc1cc(=O)[nH]c(-n2[nH]c3c(c2=O)CCCC3)n1	2.3*	/	/	9	-5
COc1ccccc1-c1cc(C(F)(F)F)n2ncc(S(=O)(=O)c3ccccc3)c2n1	1.3	1.3	-2.1	46*	-5
COc1ccc(NC(=O)CSc2nnc(Cc3cccn3C)n2-c2ccc(F)cc2)cc1OC	1.6	0.95	-1.7	-5	3
COC(=O)CSc1snnc1-c1ccc(Cl)cc1Cl	1	-1.5	-0.55	6	7
COc1ccc(NC(=O)C2CC(=O)n3cnnc3S2)cc1 (stereo not given)	0.8	-0.93	2.1	-2	-7
O=C1Nc2ccccc2C12NCCc1c2[nH]c2ccccc12 (stereo not given)	0.9	0.17	-3.1	-6	3
